SENP7 block: SENP7 protease inhibitors, primary screen, biochemical, luminescence, uHTS; inhibition, % at 5 µM; recombinant SENP7, Z-RLRGG-aminoluciferin luminescence, 40 min; Sentrin-specific protease 7 (Homo sapiens), Q9BQF6; actives 1.5% (n = 330,000);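 active = inhibition above about 50% at the single test dose, limit read from the data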;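 also: plate controls were DMSO with enzyme for no effect and no enzyme buffer wells for full effect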
SENP8 block-1: human SENP8 protease inhibitors, primary screen, biochemical, fluorescence, Nedd8 protein substrate, uHTS; Sentrin-specific protease 8 (Homo sapiens), Q96LD8; recombinant SENP8; inhibition, % at 20 µM; actives 0.64% (n = 360,000); AID 602440, 2012; in the data active = inhibition mostly above about 40%, no sharp cut-off; inactive = mostly below about 27%
HSP90 refold inh: HSP90 inhibitors, primary screen, cell lysate, luminescence; Rabbit reticulocyte lysate, luciferase refolding luminescence, 3 h; inhibition, % at 5.6 µM; Heat shock protein HSP 90 (rabbit reticulocyte lysate; luciferase refolding); actives 0.91% (n = 290,000);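 active = inhibition above the screen-wide mean plus 3 SD, computed separately per campaign, cut at about 16% in these data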;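 also: 0% = DMSO wells and 100% = 60 µM geldanamycin wells; inhibitors lower the luminescence because luciferase stays unfolded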
SENP6 block: SENP6 protease inhibitors, primary screen, biochemical, luminescence, uHTS; actives 1.8% (n = 330,000); inhibition, % at 10 µM; Sentrin-specific protease 6 (Homo sapiens), Q9GZR1; Recombinant SENP6 catalytic domain, aminoluciferin luminescence;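 active = inhibition above about 50% at the single tested dose, limit read from the data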;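 also: plate controls were DMSO wells with enzyme for no effect and DMSO wells lacking enzyme for full effect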
Target sequence (Q9GZR1 628-1112 limits assumed): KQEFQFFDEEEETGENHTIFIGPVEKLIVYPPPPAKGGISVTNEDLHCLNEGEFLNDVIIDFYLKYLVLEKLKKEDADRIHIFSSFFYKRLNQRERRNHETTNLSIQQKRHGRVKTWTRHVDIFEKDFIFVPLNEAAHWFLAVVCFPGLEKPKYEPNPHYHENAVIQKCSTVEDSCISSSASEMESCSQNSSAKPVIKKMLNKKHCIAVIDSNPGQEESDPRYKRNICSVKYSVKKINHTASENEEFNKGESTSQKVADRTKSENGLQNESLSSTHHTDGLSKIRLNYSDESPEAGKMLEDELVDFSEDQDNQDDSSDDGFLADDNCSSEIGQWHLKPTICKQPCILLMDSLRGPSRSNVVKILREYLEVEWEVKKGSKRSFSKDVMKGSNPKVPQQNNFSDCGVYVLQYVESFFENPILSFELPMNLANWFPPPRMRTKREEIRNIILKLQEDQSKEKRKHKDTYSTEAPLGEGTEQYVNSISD
SENP8 block-2: SENP8 protease inhibitors, primary screen, biochemical, luminescence. purified SENP8, Z-RLRGG-aminoluciferin cleavage. inhibition, % at 10 µM. actives 1.2% (n = 330,000); in the data active = inhibition above about 50%
SENP8 confirm: SENP8 protease inhibitors, retest, confirmation, biochemical, luminescence, single concentration | shares compounds with SENP7 block | inhibition, % at 12.5 µM | Recombinant SENP8, Z-RLRGG-aminoluciferin luminescence, 60 min | actives 40% (n = 6,200);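 active = mean inhibition across replicates above about 50%, limit read from the data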
SENP6 confirm: SENP6 protease inhibitors, confirmation, biochemical, luminescence, single concentration; shares compounds with SENP7 block; recombinant SENP6, Z-RLRGG-aminoluciferin luminescence; inhibition, % at 12.5 µM; actives 58% (n = 6,200); AID 488915, 2010
SENP7 conf: SENP7 protease inhibitors, retest, confirmation, biochemical, luminescence, single concentration | shares compounds with SENP7 block | recombinant SENP7, Z-RLRGG-aminoluciferin luminescence, 40 min | inhibition, % at 12.5 µM | actives 69% (n = 6,200) | AID 488917, 2010
Casp3 select: caspase-3 protease inhibitors, confirmation, selectivity assay for SENP inhibitor project, biochemical, single concentration | actives 60% (n = 6,200) | shares compounds with SENP7 block | AID 488918, 2010 | inhibition, % at 12.5 µM | purified caspase-3, Z-DEVD-aminoluciferin luminescence, 60 min;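 active = mean inhibition above about 50%, limit read from the data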;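 also: plate controls were enzyme with DMSO for no effect and wells without caspase-3 for full effect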
Luc interf: luminescence interference (SENP counter-screen) | shares compounds with SENP7 block | Pre-incubated SENP8/Z-RLRGG-aminoluciferin, luciferase luminescence interference | inhibition, % at 12.5 µM | actives 39% (n = 6,200);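 active = mean inhibition above about 50% when retested at one dose, limit read from the data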;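 also: plate controls were DMSO wells with completed reaction for no effect and substrate without enzyme for full effect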
Starred values were filed as active, the others as inactive; i = inactive; nt = not tested or not shown; ! = a repeat was not active. Most compounds without a hit are left out; they make up all but 2.8% or so of the library.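 The calls were made as follows, unless noted: active = mean inhibition above about 50% in the one-dose retest (limit read from the data); inactive = the rest.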

SMILES	SENP7 block	SENP8 block-1	HSP90 refold inh	SENP6 block	SENP8 block-2	SENP8 confirm	SENP6 confirm	SENP7 conf	Casp3 select	Luc interf
O=c1oc2c(O)cccc2cc1-c1nc2ccccc2[nH]1	96*	-287	11	93*	1	31	85*	36	39	14
Cc1cc(C(=O)CCl)c(C)n1-c1c(C)n(C)n(-c2ccccc2)c1=O	3	8	-3	0	4	nt	nt	nt	nt	nt
O=[N+]([O-])c1ccc2nc(-c3ccncc3)[nH]c2c1	51*	20	-2	78*	64*	39	60*	88*	86*	74*
Cc1ccc(-c2csc(NC(=O)/C=C/c3ccco3)c2C(=O)O)cc1	72*	2	-1	86*	89*	68*	97*	101*	96*	67*
Oc1ccc(/C=N/Nc2ccc(C(F)(F)F)cn2)c(O)c1	-1	-63	-5	21	5	nt	nt	nt	nt	nt
CCOC(=O)NC(Cc1c[nH]c2ccccc12)C(=O)NCCc1ccc(S(N)(=O)=O)cc1 (stereo unspecified)	-7	14	-3	-38	-2	nt	nt	nt	nt	nt
O=C(Nc1ccc2oc(-c3ccccc3Cl)nc2c1)c1ncn[nH]1	24	-257	-1	52*	35	24	20	28	26	0
O=C(Nc1ccc(C(=O)O)cc1)Nc1ccc(F)cc1F	77*	5	5	83*	69*	77*	73*	93*	91*	76*
Cc1ccc(C(=O)Nc2ncc(Cc3ccc(F)cc3)s2)o1	36	-5	4	42	4	nt	nt	nt	nt	nt
CC1OC(Nc2cccc3ccccc23)C(O)C(O)C1O (stereo unspecified)	5	-277	1	95*	89*	18	52*	16	7	4
CCc1nc(SCC(=O)N2CCN(C(=O)c3ccco3)CC2)c2c3c(sc2n1)CCCC3	-3	10	-1	-9	-9	nt	nt	nt	nt	nt
CCC/C=C/c1ccc(CN2C(C)C(=O)N(Cc3cn(CC4CCCCC4)nn3)CCS2(=O)=O)cc1 (stereo unspecified)	nt	14	nt	nt	nt	nt	nt	nt	nt	nt
O=C(c1ccc([N+](=O)[O-])cc1)c1cc2ccc(O)cc2oc1=O	71*	12	-1	83*	78*	23	65*	6	71*	7
O=C(Nc1ccc(Cl)c(Cl)c1)Nc1ccccc1O	97*	5	-1	-3	98*	98*	100*	104*	90*	98*
Clc1cccc(-c2nc(-c3ccc(-c4nn[nH]n4)cc3)no2)c1	79*	14	nt	99*	95*	97*	97*	100*	83*	89*
CC1CCCN(CCCNC(=O)c2coc3nc4ccccc4nc23)C1 (stereo unspecified)	51*	-403	1	81*	59*	73*	66*	86*	89*	75*
Cc1nc(NC(=O)c2ccccc2O)sc1C	54*	-170	4	49	34	-21	39	38	7	-4
Cc1cc(-c2nc3ccccc3o2)c2ccccc2n1	-12	-285	6	-6	-20	nt	nt	nt	nt	nt
COc1ccc(NC(=O)c2cc(S(=O)(=O)N3CCCCC3)ccc2N2CCCCC2)cn1	-2	14	7	3	-8	nt	nt	nt	nt	nt
O=C(c1ccc(N2CCCC2=O)cc1)N1CCN(c2ccccc2Cl)CC1	-1	0	nt	12	0	nt	nt	nt	nt	nt
O=C(COC(=O)/C=C/c1ccccc1[N+](=O)[O-])NC(=O)NC1CCCC1	1	11	nt	-13	3	nt	nt	nt	nt	nt
CCc1c(C(=O)OCc2ccccc2)[nH]c(C)c1C	18	1	-5	46	-1	nt	nt	nt	nt	nt
CC1CCc2[nH]nc(C(=O)O)c2C1 (stereo unspecified)	5	15	3	-9	2	nt	nt	nt	nt	nt
Cc1cc(C(=O)CN2C(=O)C(=O)N(Cc3ccccc3)C2=O)c(C)n1-c1ccccc1F	1	5	2	4	2	nt	nt	nt	nt	nt
CCCCN1C=CC(=C2C(=O)c3ccccc3C2=O)C=C1	78*	12	83*	92*	89*	-2	92*	100*	95*	41
SMILES	SENP7 block	SENP8 block-1	HSP90 refold inh	SENP6 block	SENP8 block-2	SENP8 confirm	SENP6 confirm	SENP7 conf	Casp3 select	Luc interf
O=C(CCC1CCCC1)c1c(O)c2ccccc2oc1=O	4	4	-4	71*	46	68*	68*	85*	70*	39
O=C(CN1CC(c2ccccc2)CC1=O)OCc1ccccc1F (stereo unspecified)	9	11	-4	-13	5	nt	nt	nt	nt	nt
Cc1cc2cc3c(=O)[nH]c(=O)nc-3n(CC(O)C(O)C(O)CO)c2cc1C (stereo unspecified)	nt	-454	nt	nt	nt	nt	nt	nt	nt	nt
Oc1ccc(NCc2cccc(OCc3ccccc3)c2)cc1	0	43*	2	69*	-7	-30	-24	-7	-4	6
COc1ccc(/C=N/N=C(\N)c2nonc2N)cc1OC	26	13	-2	17	11	nt	nt	nt	nt	nt
C=C(C)CNC(=O)c1ccc2nc(Cc3ccc(OC)cc3)oc2c1	51*	33	-5	49	17	40	39	75*	66*	48
N#Cc1c(NC(=O)c2ccccc2)sc2c1CCC2	27	4	10	63*	18	-21	12	18	4	-2
c1ccc(-c2ncc3c(ccc4ccccc43)n2)cc1	90*	3	-1	68*	41	17	17	28	20	6
COc1ccc(-c2cc3cc(OC)c(OC)cc3cn2)cc1	47	-340	nt	-14	33	nt	nt	nt	nt	nt
